Bioassay records as filed in PubChem BioAssay.
697 NFkB inh: inhibitors of the PMA/ionomycin-induced NF-kB reporter in 697 B cells; AID 435022; hit rate 0.33% among 330,000; 697 B-cell NF-kB luciferase reporter, 16 h; inhibition, % at 4 µM; in the data active = inhibition above about 35%
NR2F2 inh: inhibitors of human COUP-TFII (NR2F2). P24468. HEK293T NGFI-A luciferase reporter, luminescence. inhibition, % at 8.6 µM. hit rate 0.7% among 370,000;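 active = inhibition above a per-plate cutoff, mean inhibition of test wells between control levels plus 3 SD, cut at about 38% in these data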;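 also: cells cotransfected with COUP-TFII expression vector driving the NGFI-A reporter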
Target sequence (P24468 whole entry, looked up): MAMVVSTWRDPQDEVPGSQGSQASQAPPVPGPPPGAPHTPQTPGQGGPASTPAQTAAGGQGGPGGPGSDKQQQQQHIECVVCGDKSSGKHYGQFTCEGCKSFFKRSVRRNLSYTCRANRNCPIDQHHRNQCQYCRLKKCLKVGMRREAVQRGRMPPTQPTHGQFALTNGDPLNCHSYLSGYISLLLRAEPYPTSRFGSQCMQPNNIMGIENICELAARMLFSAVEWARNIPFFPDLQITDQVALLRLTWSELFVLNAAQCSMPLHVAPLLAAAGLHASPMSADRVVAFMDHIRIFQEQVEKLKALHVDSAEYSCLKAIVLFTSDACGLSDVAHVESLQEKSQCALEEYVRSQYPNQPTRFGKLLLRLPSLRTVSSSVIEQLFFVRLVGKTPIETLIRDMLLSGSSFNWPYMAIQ
Gli-Sufu block: blocks Gli-Sufu signaling in a luciferase reporter; Sufu-KO-LIGHT fibroblasts, Gli luciferase reporter luminescence; inhibition, % at 5 µM; AID 588413; hit rate 0.74% among 340,000;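 active = inhibition above about 55%, limit read from the data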
H9c2 protect: protects H9c2 cardiomyocytes from peroxide injury; H2O2 injury protection, ATPLite, 2 h; protection from H2O2 cell death, % at 20 µM; hit rate 0.63% among 360,000; AID 588492;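 active = compounds giving at least 50% protection of heart cells from peroxide-induced death in the single-dose screen, raw or plate-pattern-corrected value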
Jurkat NFkB inh: lowers PMA/ionomycin-induced NF-kB signal in Jurkat cells | inhibition, % at 4 µM | PMA/ionomycin-induced NF-kB luciferase reporter, luminescence | AID 435003 | hit rate 0.53% among 330,000; in the data active = inhibition above about 50%
TAG inh: inhibitors of triacylglycerol accumulation | H9c2 cells, Nile Red lipid (TAG) fluorescence; cells loaded with 200 µM oleic acid | hit rate 0.66% among 230,000 | inhibition, % at 12.5 µM;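 active = pattern-corrected inhibition of lipid staining of at least 50% with the nuclear-stain viability signal not falling by more than 50%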
Gal4-VP16 ctr: inhibits VP16 reporter, flagging COUP-TFII antagonist hits | AID 687007 | inhibition, % at 8.5 µM | hit rate 25% among 2,500 | HEK293 Gal4-VP16 luciferase reporter, luminescence | shares compounds with NR2F2 inh; in the data active = inhibition above about 13%
COUP-TFII conf: COUP-TFII (NR2F2) inhibition, confirmation assay; shares compounds with NR2F2 inh; HEK293 NGFI-A luciferase reporter, luminescence; inhibition, % at 8.5 µM; hit rate 45% among 2,500;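 active = mean inhibition over three repeats above a set limit taken from the earlier primary screen, cut at about 38% in these data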
Numbers stand for hits. A selection: hits, their analogues and other compounds. The true share with any hit is near 2.6%.

For COc1cccc(N(C(=O)c2snc(C(N)=O)c2N)C(C(=O)NCC2CCCO2)c2cccs2)c1 (stereo not drawn) the results were 697 NFkB inh inactive, NR2F2 inh inactive, Gli-Sufu block inactive, H9c2 protect inactive and Jurkat NFkB inh inactive.
Screening Cc1cc(=O)oc2n[nH]c(-c3ccccc3)c12 returned 697 NFkB inh inactive, NR2F2 inh inactive, Gli-Sufu block inactive, H9c2 protect inactive, Jurkat NFkB inh inactive and TAG inh inactive.
`Cn1nc(C(C)(C)C)cc1C(=O)N1CCCCC1c1cc(C(=O)Nc2ccccc2Cl)no1` (stereo not drawn) gave NR2F2 inh 48, H9c2 protect inactive, TAG inh inactive, Gal4-VP16 ctr inactive and COUP-TFII conf inactive.
Screening CC1=C(C(=O)NC2CCCc3c2cnn3-c2ccc(F)cc2F)OCCO1 (stereo not drawn) returned 697 NFkB inh inactive, NR2F2 inh 47, Gli-Sufu block inactive, H9c2 protect inactive, Jurkat NFkB inh inactive, Gal4-VP16 ctr inactive and COUP-TFII conf inactive.
Screening CCc1cccc(CC)c1NC(=O)CSc1nc2ccc(N3C(=O)C4C5C=CC(C5)C4C3=O)cc2s1 (stereo not drawn) returned 697 NFkB inh inactive, NR2F2 inh 39, Gli-Sufu block inactive, H9c2 protect inactive, Jurkat NFkB inh inactive, TAG inh inactive, Gal4-VP16 ctr inactive and COUP-TFII conf inactive.
Screening Nc1[nH]c(C(=O)c2ccccc2)c(-c2ccccn2)c1C(=O)c1c[nH]c2ccc(Br)cc12 returned NR2F2 inh inactive.
Screening Cc1ccc(NS(=O)(=O)c2cccc(C(=O)NC3CCN(Cc4ccccc4)CC3)c2)cc1 returned NR2F2 inh 39.9, Gli-Sufu block inactive, H9c2 protect inactive, TAG inh inactive, Gal4-VP16 ctr inactive and COUP-TFII conf inactive.
For O=C(CSc1nc2ccccc2o1)Nc1nc2c(s1)CCCC2 the results were NR2F2 inh 52, Gli-Sufu block inactive, H9c2 protect inactive, TAG inh inactive, Gal4-VP16 ctr inactive and COUP-TFII conf inactive.
`CN1C(=O)C[C@@](C#N)(C(=O)NCCc2ccccc2)[C@H]1c1ccccc1` gave NR2F2 inh inactive.
For O=C(/C=C\NCC(=O)c1ccccc1)c1ccc(F)cc1 the results were 697 NFkB inh inactive, Gli-Sufu block inactive, H9c2 protect inactive and Jurkat NFkB inh inactive.
CC(=O)c1ccc(OCCCC(=O)Nc2ccc(C)c(S(=O)(=O)N3CCCCC3)c2)cc1 was read as 697 NFkB inh inactive, NR2F2 inh 61, Gli-Sufu block inactive, H9c2 protect inactive, Jurkat NFkB inh inactive, TAG inh inactive, Gal4-VP16 ctr inactive and COUP-TFII conf 40.
Screening CC(C)CNc1ncnc2c1ncn2[C@H]1CN(Cc2ccc(-c3ccccc3)cc2)C[C@@H](CO)O1 returned NR2F2 inh 61, H9c2 protect inactive, TAG inh inactive, Gal4-VP16 ctr inactive and COUP-TFII conf 43.
Screening Cc1cc(Oc2ccc(N)cn2)cc(C)c1Cl returned 697 NFkB inh inactive, NR2F2 inh 38, Gli-Sufu block inactive, H9c2 protect inactive, Jurkat NFkB inh inactive, TAG inh inactive, Gal4-VP16 ctr inactive and COUP-TFII conf inactive.
Screening C=CCC(Nc1ccccc1)C12C=CC(O1)C(C(=O)OC)=C2C(=O)OC (stereo not drawn) returned 697 NFkB inh inactive, NR2F2 inh inactive, Gli-Sufu block inactive, H9c2 protect inactive and Jurkat NFkB inh inactive.
For CC(C)Nc1ncnc2c1ncn2[C@H]1CN(Cc2ccc(-c3ccccc3)cc2)C[C@@H](CO)O1 the results were NR2F2 inh 49, H9c2 protect inactive, TAG inh inactive, Gal4-VP16 ctr inactive and COUP-TFII conf inactive.
Screening C[C@@H]1CN([C@H](C)CO)C(=O)c2cc(NC(=O)Nc3ccccc3)ccc2O[C@@H](C)CCCCO[C@H]1CN(C)S(C)(=O)=O returned NR2F2 inh inactive.
`CC1(Cc2cccc(F)c2)C(=O)Nc2ccc(-c3cccnc3)cc21` (stereo not drawn) gave NR2F2 inh 48, H9c2 protect inactive, TAG inh inactive, Gal4-VP16 ctr inactive and COUP-TFII conf inactive.
Screening Cc1cccc(N2CCN(C(=O)C3CCC(CNS(=O)(=O)c4cccs4)CC3)CC2)c1C (stereo not drawn) returned 697 NFkB inh inactive, NR2F2 inh 51.1, Gli-Sufu block inactive, H9c2 protect inactive, Jurkat NFkB inh inactive, Gal4-VP16 ctr inactive and COUP-TFII conf inactive.
For C[C@@H]1/C=C/CC(=O)N2[C@H](CC(=O)N[C@@H]1c1ccccc1)C[C@@H](C)[C@H]2c1ccccc1 the results were NR2F2 inh inactive.
For Cc1nc(NC(=O)C2CC2)sc1C(=O)Nc1ccccc1 the results were 697 NFkB inh inactive, NR2F2 inh inactive, Gli-Sufu block inactive, H9c2 protect inactive, Jurkat NFkB inh inactive and TAG inh inactive.
`O=C(c1ccccc1)c1c2c(cc3sc4ccccc4[n+]13)-c1cccc3cccc-2c13` gave NR2F2 inh 49, Gli-Sufu block 76, H9c2 protect inactive, Gal4-VP16 ctr inactive and COUP-TFII conf 57.
CN(C)c1ccc(/C=N/N=C2/NC(=O)/C(=C/c3ccc([N+](=O)[O-])cc3)S2)cc1 was read as 697 NFkB inh inactive, NR2F2 inh 41, Gli-Sufu block inactive, H9c2 protect inactive, Jurkat NFkB inh inactive, TAG inh inactive, Gal4-VP16 ctr inactive and COUP-TFII conf inactive.
Screening C=CC[n+]1c(-c2ccc(C)cc2)csc1Nc1ccc(NC(C)=O)cc1 returned NR2F2 inh 52, Gli-Sufu block inactive, H9c2 protect inactive, TAG inh inactive, Gal4-VP16 ctr 83 and COUP-TFII conf 81.
`COC(=O)c1cccc(NC(=O)NC23CC4CC(CC(C4)C2)C3)c1` gave 697 NFkB inh inactive, NR2F2 inh inactive, Gli-Sufu block inactive, H9c2 protect inactive, Jurkat NFkB inh inactive and TAG inh inactive.
`O=C(OC12CCCN(C1)/C(=C/c1ccc(Cl)cc1)C2)C1CCCC1` (stereo not drawn) gave NR2F2 inh inactive.
Screening COc1cc(C=NN=c2sc3ccccc3n2C)ccc1OCCO returned NR2F2 inh inactive.
`CCOC(=O)N1CCC(NC(=O)c2ccc3c(c2)N=C(CC)c2cc(C)ccc2S3)CC1` gave 697 NFkB inh inactive, NR2F2 inh inactive, Gli-Sufu block inactive, H9c2 protect inactive and Jurkat NFkB inh inactive.
`CN(C)C(=O)c1cccc(-c2cnc3c(NC=O)cc(-c4ccccc4F)cn23)c1` gave NR2F2 inh inactive, H9c2 protect inactive and TAG inh inactive.
COc1ccc(-c2cn3c(C)c(C(=O)Nc4cccc(NC(C)=O)c4)sc3n2)cc1 was read as 697 NFkB inh inactive, NR2F2 inh 59, Gli-Sufu block inactive, H9c2 protect inactive, Jurkat NFkB inh inactive, Gal4-VP16 ctr inactive and COUP-TFII conf inactive.
